A selection: hits, their analogues and other compounds. The true share with any hit is near 11%.
AMA1 RON2 block: qHTS for Inhibitors of AMA1-RON; Towards Development of Antimalarial Drug Lead: Primary Screen; AlphaScreen AMA1-biotinylated RON2 peptide binding; Potency, µM (titrated, usually from 58.2 µM), without a hit: at the highest dose activity change, negative = inhibition, actives largely listed as inhibitors; hit rate 0.2% among 360,000; AID 720542, 2013;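 also: 0% = vehicle wells and -100% = peptide control; nearly all actives have a fitted effect of over 45% in size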
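AMA1 (3D7) with his tag at 25 nM final met compounds first, then biotinylated RON2 peptide at 25 nM; detection used donor plus acceptor beads, 10 µg/mL apiece, read by AlphaScreen after 30 min at room temperature.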
Pf growth 96h: Primary qHTS for delayed death inhibitors of the malarial parasite plastid, 96 hour incubation. P. falciparum luciferase reporter growth, 96 h. Potency, µM (highest dose often 28.7 µM), for the others: top-dose activity change, negative = inhibition, hits mostly inhibitors. hit rate 6.9% among 320,000; also: % is scaled to controls: 0 for no effect and ±100 for the full control effect
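Erythrocytes infected with luciferase-expressing P. falciparum were dispensed at 2% hematocrit and 0.05% parasitemia (final), then incubated with compounds 96 hours at 37 C in 5% CO2. Luminescence after detection reagent addition reported growth.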
Sm TGR block: qHTS Assay for the Inhibitors of Schistosoma Mansoni Peroxiredoxins | purified TGR, DTNB reduction, TNB absorbance 405 nm | Schistosoma mansoni thioredoxin glutathione reductase (TGR), Q962Y6 | Potency, µM (titrated, usually from 114 µM), for inactives: top-dose activity change, negative = inhibition, most hits filed as inhibitors | hit rate 3% among 360,000; also: % is scaled to controls: 0 for no effect and ±100 for the full control effect; nearly all actives have a fitted effect of over 60% in size
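Kinetic colorimetric format: TGR-catalysed, NADPH-driven DTNB reduction monitored via TNB absorbance. Enzyme dispensed at 20 nM; compound exposure 15 min at room temperature before reaction start.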
Pf growth 48h: Primary qHTS for delayed death inhibitors of the malarial parasite plastid, 48 hour incubation. hit rate 5.9% among 310,000. AID 504832, 2011. Potency, µM (top dose mostly 28.7 µM), for the others: at the top dose activity change, negative = inhibition, most hits filed as inhibitors. P. falciparum luciferase growth in erythrocytes, 48 h; also: % is scaled to controls: 0 for no effect and ±100 for the full control effect
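Parasite viability was followed by luminescence of a genomically integrated firefly luciferase. Cultures held 0.1% parasitemia at 2% hematocrit (final), incubated under 5% CO2 at 37 C.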
NS1 function inh: qHTS Assay for Inhibitors of Influenza NS1 Protein Function | Potency, µM (doses to about 46.1 µM), inactives show at the highest dose activity, positive = more growth | hit rate 0.4% among 270,000 | AID 2326, 2010; calls by dose curve; also: actives are rising curves; nearly all actives have a fitted effect of over 50% in size
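In this qHTS, NS1 from influenza A is expressed in budding yeast, where it slows growth. Cells are switched from glucose to 2% galactose medium (pH 6.0, -URA), treated with compound, and growth recovery is read at OD600.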
Numbers without * were called inactive; ? = inconclusive; . = no result shown; ! = a repeat was not active; [ ] = another dose, or the depositor's remark. Unless noted, calls follow the shape of the dose curve; as a rule, active = well fitted curve in the direction sought with a large enough effect; inconclusive = small, poorly fitted or top-dose-only effect, or another doubt; inactive = no such curve, though single readings can be large; an effect the other way counts as inactive or inconclusive. Potency is read from the fitted curve at half-maximal effect.

SMILES	AMA1 RON2 block	Pf growth 96h	Sm TGR block	Pf growth 48h	NS1 function inh
O=C(Nc1ccc(-c2csc(Nc3ccccc3)n2)cc1)c1ccccc1	11%	?	-15%	?	4%
CCCCOc1ccc(C(=O)N2CCCC2)cc1	-4%	.	-36%	106%	-7%
CN(C)c1ccc(-c2cc(O)c3ncccc3c2)cc1	.	5.2µM*	3%	3.7µM*	.
CC1CCN(S(=O)(=O)c2ccc3c(c2)oc(=O)n3CC(=O)NC(C)c2ccccc2)CC1 (stereo not given)	.	.	2%	.	.
CC(NC(=O)CN1C(=O)NC2(CCCCC2C)C1=O)c1ccccc1 (stereo not given)	0%	19%	-1%	-3%	.
CCN1C(=O)[C@H]2[C@@H](c3ccc(C)cc3)N3C(=O)N(c4cccc(Br)c4)C(=O)[C@@]3(CC(C)C)[C@H]2C1=O	18%	15µM*	-2%	?	.
COc1ccc2[nH]cc(C(=O)CN3CC(C)CC(C)C3)c2c1 (stereo not given)	6%	19%	-30%	-6%	-2%
Cc1oc(-c2ccccc2)nc1CS(=O)CC(=O)N1CCc2ccccc2C1 (stereo not given)	8%	38%	3.2µM*	.	?
CCCCN1CC(=O)N2[C@H]3c4ccc(OC)cc4OC[C@@H]3[C@H](c3ccccc3)[C@]2(C)C1=O	-6%	7.4µM*	1%	2.1µM*	.
CCn1c(=O)c2cc(C(=O)N(CC(C)C)CC(C)C)sc2c2ccccc21	.	.	10%	.	.
COc1ccc(CC(=O)NCC(c2cccs2)S(=O)(=O)c2ccc(F)c(C)c2)cc1 (stereo not given)	.	.	-7%	.	.
CCOC(=O)N1CCN(C(=O)CS(=O)Cc2nc(-c3ccc(C)cc3)oc2C)CC1 (stereo not given)	-3%	?	?	.	5%
O=C1CC(N2CCN(C(c3ccccc3)c3ccccc3)CC2)C(=O)N1Cc1ccc(N2CCCC2=O)cc1 (stereo not given)	11%	15µM*	-9%	9.3µM*	-18%
COc1cccc(NC(=O)Nc2cccs2)c1	24%	3%	?	?	17%
Cc1noc(N)c1C(=O)Nc1ccc(F)cc1	3%	2.1µM*	0%	-9%	-7%
Nc1nc(Cl)nc2c1ncn2[C@@H]1O[C@H](CO)[C@@H](O)[C@H]1O	-2%	6.6µM*	8%	?	-3%
Cc1ccc(S(=O)(=O)C(CNS(=O)(=O)c2ccc(F)c(C)c2)c2cccs2)cc1 (stereo not given)	.	.	0.63µM*	.	.
CCOc1ccc(-c2c(C(=O)N/N=C/c3ccc(C)s3)nnn2-c2nonc2N)cc1	44%	?	-11%	-23%	5%
CCCNC(=O)C(Sc1ccccc1)c1ccccc1 (stereo not given)	28%	-26%	0%	-21%	5%
Cc1nc(N2CCN(c3ccccn3)CC2)c2c(C)c(C(=O)Nc3ccc(Br)cc3C)sc2n1	13%	-28%	8%	2.9µM*	-2%
Cc1cccc(COCC(CC(C)C)N2CCN(C(=O)c3ccc(C(F)(F)F)cc3)CCC2=O)c1 (stereo not given)	-2%	?	-1%	10µM*	-6%
COc1ccc(CCN(C)CC(=O)Nc2c(C)cc(C)cc2C)cc1OC	6%	?	100µM*	?	8%
CCOC(=O)N/N=C(\C)c1ccc(Br)cc1	-2%	12µM*	2%	.	-4%
CCCCCCCNC(=O)C1(CC2CC(c3ccc(Cl)cc3)=NO2)CCN(C(=O)c2ccccc2)CC1 (stereo not given)	0%	9.3µM*	7%	?	22%
Cn1cc(C(=O)N2CCN(c3cccc(Cl)c3)CC2)c(=O)c2cc(S(=O)(=O)N3CCOCC3)ccc21	-3%	12µM*	-13%	-14%	-5%
SMILES	AMA1 RON2 block	Pf growth 96h	Sm TGR block	Pf growth 48h	NS1 function inh
CC1CC(=O)N(CC(=O)Nc2ccc(F)cc2F)c2ccccc2S1(=O)=O (stereo not given)	-3%	50%	-11%	1%	0%
c1ccc(Nc2cccc(Nc3ccccc3)c2)cc1	?	?	35µM*	10%	-2%
COc1ccc(N2CCC(CNC(=S)Nc3cc(C)cc(C)c3)C2)cc1 (stereo not given)	6.3µM*	?	0%	9.3µM*	4%
Cc1ccc2cc(C#N)c(SCC(=O)N3CCCc4ccccc43)nc2c1C	0%	?	3%	?	16%
CCCCCC(=O)Nc1nc(C)c(-c2csc(Nc3ccc(Cl)cc3)n2)s1	11%	?	6%	15µM*	28%
COc1ccc(S(=O)(=O)Nc2ccc3c(c2)C(=O)N([C@H](C)CO)C[C@H](C)[C@@H](CN(C)C(=O)Nc2ccc4c(c2)OCO4)O3)cc1	-2%	.	.	.	.
CCc1ccc(NC(=O)CC2C(=O)Nc3c2c(=O)n(C)c(=O)n3C)cc1 (stereo not given)	-1%	?	-10%	-7%	7%
O=C(Nc1ccc([N+](=O)[O-])cc1)Nc1ccc(Cl)cc1F	-2%	33%	2%	4.1µM*	.
CCN1CCN(Cc2ccc(NC(=O)c3cc(NC(=O)c4nccnc4N)cc(OC)c3)cc2C(F)(F)F)CC1	-8%	1.5µM*	13%	1.7µM*	-34%
CCn1ccnc1CNC(=O)C1CCC(=O)N(Cc2ccccc2F)C1 (stereo not given)	5%	12µM*	-21%	-1%	4%
CC1CCCN(S(=O)(=O)c2cccc(-c3cn4cccnc4n3)c2)C1 (stereo not given)	2%	?	1%	-14%	-17%
COc1ccccc1N1CCN(C(=O)c2ccc3c(c2)N(Cc2ccccc2)C(=O)c2ccccc2S3(=O)=O)CC1	.	.	4%	.	.
COC(=O)c1c[nH]c(=O)c2ccccc12	-6%	?	-4%	35%	4%
Cc1cccc(NCCC(=O)c2ccc(Br)cc2)c1	-4%	34%	5.6µM*	13%	-18%
CC(C)(C)CNC(=O)c1cc2c(Br)ccc(Br)c2nc1N	0%	.	.	.	.
CCCC(=O)NCC(c1cccs1)S(=O)(=O)c1ccc(C)cc1 (stereo not given)	-7%	?	-17%	14%	-18%
OCCNc1ncnc2c1ncn2[C@H]1CN(Cc2ccncc2)C[C@@H](CO)O1	6%	.	.	.	.
O=C(O)C1CCCN(S(=O)(=O)Cc2ccccc2)C1 (stereo not given)	2%	2.3µM*	6%	38%	3%
CCCCOc1ccc(OCCNC(=O)c2ccco2)cc1	-2%	?	5%	9.3µM*	-16%
COc1cc(NC(=S)NCc2ccco2)cc(OC)c1OC	11%	5.2µM*	-35%	-1%	-9%
